An excerpt weighted towards active compounds, which were near 4.7% of everything screened.
TRHR ag: TRH receptor (human) agonism | P34981 | TRHR cells, calcium flux fluo-8, FDSS agonist mode | activation, % at 2 µM | 360,000 tested, 0.18% active
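TRHR-expressing cells, plated overnight in medium with 10% serum, were loaded with fluo-8 calcium dye at room temperature. After a 10 s baseline, library compound was pin-added and calcium release was recorded kinetically (ex 480/em 530) as agonist response.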
D1 PAM: enhances dopamine response at the human D1 receptor | 360,000 tested, 0.036% active | HEK293 TREx D1 cells, calcium flux, dopamine EC20 potentiation | potentiation, % at 10 µM; in the data active = potentiation above about 30%
Target sequence (P21728 whole entry, looked up): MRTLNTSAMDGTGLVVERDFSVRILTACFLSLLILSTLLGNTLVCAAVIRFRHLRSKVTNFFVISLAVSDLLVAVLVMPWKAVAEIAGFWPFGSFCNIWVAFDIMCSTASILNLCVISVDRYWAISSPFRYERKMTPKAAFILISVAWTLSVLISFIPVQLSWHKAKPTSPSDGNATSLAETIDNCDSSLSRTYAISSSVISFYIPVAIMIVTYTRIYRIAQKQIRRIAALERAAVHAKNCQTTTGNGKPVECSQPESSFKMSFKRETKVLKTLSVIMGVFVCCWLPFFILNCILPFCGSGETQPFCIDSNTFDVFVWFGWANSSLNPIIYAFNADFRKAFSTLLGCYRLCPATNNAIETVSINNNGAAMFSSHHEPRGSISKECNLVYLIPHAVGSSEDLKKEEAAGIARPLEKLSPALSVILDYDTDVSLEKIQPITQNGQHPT
D1 ag: agonists of human D1 dopamine receptor. 360,000 tested, 1% active. activation, % at 2 µM. AID 504660. HEK293 T-REx D1 cells, calcium flux, agonist mode
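Tetracycline-induced HEK293 TREx D1 cells, force-coupled to calcium signalling, were dye-loaded with a no-wash calcium kit. Compound was pin-added after a 10 s baseline. Fluorescence was read kinetically at 1 cycle/s for 180 s, with calcium rises flagged as agonism.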
TRHR PAM: allosteric enhancers of human TRH receptor; P34981; TRHR cells, fluo-8 calcium fluorescence, EC20 TRH enhancement; enhancement, % at 2 µM; 360,000 tested, 0.66% active; AID 493056; in the data active = enhancement above about 30%
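Enhancer read-out: after compound pinning and an initial kinetic agonist-mode read, an EC20 of TRH (10 nM final) was injected and fluo-8 calcium signal (Ex 480/Em 530) followed at 1 s/cycle for 100 cycles in TRHR-expressing cells.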
D1 antagonist: antagonists of human D1 dopamine receptor; P21728; AID 504652; HEK293 TREx D1 cells, calcium flux, dopamine EC80; hits give low values; activity change, negative = inhibition, % at 10 µM; 360,000 tested, 3.2% active; in the data active = activity change below about -30%
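After overnight tetracycline induction at 30 C, force-coupled D1 HEK293 cells took up a no-wash calcium dye at room temperature. Compounds were added and monitored 180 s, and the response to EC80 dopamine was then recorded.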
Of the large screens only hits and unclear results are named; the others gave an inactive call. Rule as the data show it, unless noted: active = activation above about 30%; inactive = the rest.

O=C1CC(C(=O)Nc2cccc3ccccc23)C2(CCCC2)O1 (stereo not given)	D1 ag 34
O=C(NCC(c1ccccc1)c1ccccc1)c1nn(-c2ccccc2Cl)nc1CO	none
Cc1cc(C)c(C)c(OCC(=O)O/N=C(\N)c2ccncc2)c1	none
CC(C)(C)[C@@H]1C=C(C(N)=O)O[C@H](OCc2ccc(CO)cc2)C1	none
O=C(CN1C(=O)S/C(=C\C=C\c2ccccc2)C1=O)N1CCOCC1	D1 antagonist -40
C=C(C)CC(NCc1ccco1)c1ccc(OC)cc1 (stereo not given)	D1 antagonist -35.7
CSc1cccc(NC(=S)N(CCC(C)C)C(C)c2ccncc2)c1 (stereo not given)	D1 antagonist -34.0
Cn1c(=O)cc(SCC(=O)Nc2cccc(C#N)c2)c2ccc(Cl)cc21	none
COc1ccc(N2CCN(C(=O)CCS(=O)(=O)c3ccc(OC)cc3)CC2)cc1	none
COc1ccc2nc(N3C(=O)CNC3=S)sc2c1	D1 antagonist -40.5
Cc1cc(C)n2nc(SCC(=O)Nc3cc(Cl)ccc3C)nc2n1	none
c1coc(CNC2CCCCCCC2)c1	D1 antagonist -48
CCN(Cc1ccccc1)c1ccc(/C=C(\C#N)c2ccccn2)cc1	D1 ag 31
CC(=O)NC12CC3CC(C1)CC(C(=O)N1CCN(S(=O)(=O)c4cccc(C(F)(F)F)c4)CC1)(C3)C2	D1 ag 38.2
O=C(C1CCCCN1S(=O)(=O)c1ccccc1)N1CCN(C(c2ccccc2)c2ccccc2)CC1 (stereo not given)	D1 antagonist -30.5
CCc1ccc(NC(=O)C2CCN(c3nc(-c4ccc(OC)cc4)no3)CC2)cc1	none
COc1ccc(N(CC(=O)NC(C)(C)C)C(=O)CCC(=O)Nc2nccs2)c(OC)c1	D1 antagonist -31
O=C(Oc1ccc2c(=O)c(Oc3ccc4ccccc4c3)coc2c1)c1cccnc1	D1 antagonist -37
Cc1cc2oc(C(=O)Nc3ccc(S(N)(=O)=O)cc3)cc(=O)c2cc1C	D1 antagonist -58
O=C(CSc1ccc(-c2ccccn2)nn1)N1CCCc2ccccc21	none
CCOC(=O)/C=C1\NC(C)(C)Cc2cc(OC)c(OC)cc21	D1 antagonist -40.6
COCCCN(C(=S)Nc1cc(Cl)cc(Cl)c1)C(C)c1ccncc1 (stereo not given)	D1 antagonist -53.1
COc1cccc(NC(=O)N2CCC(n3c(C)nc4cccnc43)CC2)c1	none
COCCNC(=O)CCc1nnc2ccc(N3CCC(C)CC3)nn12	TRHR PAM 30.6
CCOc1ccc(NC(=O)[C@@H](c2ccccc2)N2Cc3ccccc3C2=O)cc1	none
CCCN1CN=C(Nc2nc3ccccc3o2)NC1	none
CCOc1ccc(CNC(=O)CCCn2nc(C)c3sc4ccccc4c3c2=O)cc1	none
Cc1ccc(OCC(=O)NNC(=S)NC(=O)C2CCCCC2)c(C)c1	D1 ag 47
Cc1nc2ccc([N+](=O)[O-])cc2c(=O)n1Cc1ccc([N+](=O)[O-])cc1	D1 antagonist -62
CCOCCCN1C(=O)CN(C2CCCCCC2)C(=O)C1c1ccc(OC(C)C)c(OC)c1 (stereo not given)	D1 antagonist -38
CC(C)CC1(C)N=C(c2ccccc2)C(=S)N1 (stereo not given)	D1 antagonist -40.1
CCOc1ccc(C2c3c(oc4ccccc4c3=O)C(=O)N2c2nnc(C)s2)cc1OC (stereo not given)	none
Fc1cccc(NC(=S)NC2CCCCCCC2)c1	none
CSc1nnc(C)c(/C=C/Nc2ccc(F)cc2)n1	D1 ag 31.8
O=C(c1ccc2c(c1)N(Cc1cccc(Cl)c1)C(=O)c1ccccc1S2(=O)=O)N1CCN(Cc2ccccc2)CC1	none
Cc1cccc(CC(C)NC(=O)c2cc(COc3ccc(C)c(C)c3)on2)n1 (stereo not given)	none
COC(=O)c1ccc(S(=O)(=O)NC(C)(C)C)n1C	D1 antagonist -36.8
O=C(CCCCn1c(=O)c2ccccc2n(Cc2ccccc2Cl)c1=O)NCCc1ccccc1	none
CCOC(=O)c1ccccc1NC(=O)COC(=O)C(CC(C)C)NC(N)=O (stereo not given)	TRHR PAM 41
COc1ccc(NC(=O)NNS(=O)(=O)c2ccc(Br)cc2)cc1	none

Assay outcomes as filed in PubChem.
